From PubChem BioAssay
Rows were chosen to be rich in hits. Some 2.4% of all compounds tested hit in one or more screens of this group.
M1 ag parental: counter-screen for M1 agonists: effect in parental CHO-K1 cells; AID 602248, 2012; Fluo-8 calcium fluorescence; scaled to maximal ATP response, vehicle zero; activation, % at 3 µM; 360,000 tested, 0.48% active; in the data active means activation above about 15%;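 further: untransfected CHO-K1 host cells lacking M1 receptor as counterscreen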
CHRM1 antagonist: human M1 muscarinic receptor antagonists, primary screen, CHO-K1 cells, Fluo-8 calcium fluorescence, 1536-well | Muscarinic acetylcholine receptor M1 (Homo sapiens), P11229 | CHO-K1 hM1, ACh EC80 antagonist | inhibition, % at 3 µM | 360,000 tested, 1.3% active | AID 588852, 2011;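 active means percent inhibition above its own plate's cutoff, namely the mean of that plate's compound wells plus 3 SD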;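 further: peak over basal fluorescence ratio during 140 s after agonist addition; 0% = ACh EC80 plus DMSO and 100% = DMSO alone without agonist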
Target sequence (P11229 whole entry, looked up): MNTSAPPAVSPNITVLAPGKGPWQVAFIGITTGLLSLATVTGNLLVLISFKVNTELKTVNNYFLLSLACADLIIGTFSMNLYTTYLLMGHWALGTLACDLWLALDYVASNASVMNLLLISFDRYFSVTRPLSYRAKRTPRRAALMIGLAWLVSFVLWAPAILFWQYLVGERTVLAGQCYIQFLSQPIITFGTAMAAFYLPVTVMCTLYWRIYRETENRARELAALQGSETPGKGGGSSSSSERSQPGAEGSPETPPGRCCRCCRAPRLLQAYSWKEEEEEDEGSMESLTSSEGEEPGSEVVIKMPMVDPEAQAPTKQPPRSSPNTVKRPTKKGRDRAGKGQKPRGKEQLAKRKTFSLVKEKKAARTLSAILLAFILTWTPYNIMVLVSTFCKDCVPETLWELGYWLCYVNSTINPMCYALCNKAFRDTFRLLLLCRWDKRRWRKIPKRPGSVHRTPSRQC
CHO-K1 Ca PAM: nonselective calcium activators in parental CHO-K1 cells, primary screen, counter-screen for M1 PAM project, cell-based, Fluo-8 calcium fluorescence, full deck, 1536-well | ATP EC20; 0% at ATP EC20, 100% at ATP max | activation, % at 3 µM | 360,000 tested, 0.02% active | AID 602247, 2012;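 active means activation above the run cutoff, the mean activation of all test compounds plus 3 SD, cut at about 40% in these data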;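 further: peak over basal fluorescence ratio in a 140 s read after ATP addition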
CHO-K1 Ca antag: M1 antagonist counterscreen hit in parental CHO-K1 cells. inhibition, % at 3 µM. ATP-induced calcium, Fluo-8 fluorescence. 360,000 tested, 0.6% active. AID 602250;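 active means inhibition above a per-plate cutoff, the plate's mean sample inhibition plus 3 SD, cut at about 24% in these data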;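 further: 0% = DMSO plus EC80 ATP and 100% = DMSO alone without ATP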
M1 PAM: human M1 muscarinic receptor positive allosteric modulators, primary screen, CHO-K1 cells, Fluo-8 calcium fluorescence, 1536-well | Muscarinic acetylcholine receptor M1 (Homo sapiens), P11229 | CHO-K1 hM1, ACh EC20; 0% = ACh EC20, 100% = maximal ACh | activation, % at 3 µM | 360,000 tested, 0.088% active | AID 588819, 2011; in the data active means activation above about 19%, passing the limit was not always enough
CHRM1 agonist: human M1 muscarinic receptor agonists, primary screen, Fluo-8 calcium fluorescence, CHO-K1 cells, HTS; activation, % at 3 µM; AID 588814, 2011; 360,000 tested, 0.33% active; CHO-K1 hM1, agonist mode; 0% DMSO, 100% acetylcholine EC100;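 active means activation above the run's mean compound activation plus 3 SD, cut at about 16% in these data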;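 further: peak over basal fluorescence ratio within a 140 s kinetic read after compound addition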
The depositor's hits bear a star; / = not tested or not shown; ! = not active in a repeat.

SMILES | M1 ag parental | CHRM1 antagonist | CHO-K1 Ca PAM | CHO-K1 Ca antag | M1 PAM | CHRM1 agonist
CC[n+]1c(/C=C/N(C)c2ccccc2)sc2ccc(Cl)cc21 | -0.5 | 64.2* | 5.9 | 3.3 | -33.0 | -6.7
Fc1cccc(-c2ccc3c(c2)CNCc2cnnn2-3)c1 | 1.6 | 15.6 | 7.8 | 1.1 | -5.9 | -11.4
Cc1cc(C)n(-c2ccc(NN=C(C#N)C#N)cc2)n1 | 21.4* | 15.8 | -0.6 | 13.7 | -8.9 | 8.8
C[C@@H]1CN([C@H](C)CO)C(=O)CCCn2nncc2CO[C@@H]1CN(C)C(=O)Oc1ccc2ccccc2c1 | 0.8 | -6.9 | 12.8 | -11.4 | 2.0 | -7.9
C[C@](N)(CCP(=O)(O)O)C(=O)O | 0.1 | -20.7 | -10.9 | 24.7* | 1.6 | -2.5
C[C@]12CCC3C(CC[C@H]4C[C@@H](O)[C@H](O)C[C@]34C)C1CC[C@@H]2O (stereo partly specified) | 2.4 | -9.8 | 0.5 | -15.9 | -4.7 | 4.6
CCC(=NCCc1c[nH]c2ccccc12)c1c(O)n(C)c(=O)n(C)c1=O | 15.8* | 26.1* | -0.4 | 24.0* | -14.9 | 3.3
COc1cccc(CNC2CN3CCC2CC3)c1OC (stereo unspecified) | 0.6 | 73.1* | 18.3 | -25.9 | -34.9 | -11.8
CN(C)c1ccc(/C=C2/C(=N\O)C3CCN2CC3)cc1 | 1.5 | -15.2 | 16.7 | -12.5 | 9.6 | -7.5
COC(=O)C(O)(c1ccc(NC(=S)NC(=O)c2ccc(Cl)cc2Cl)cc1)C(F)(F)F (stereo unspecified) | 5.0 | 21.8 | -7.2 | 7.2 | -10.5 | 21.4*
COc1ccc(C(=O)OCC2CN2c2cccc([N+](=O)[O-])c2)cc1 (stereo unspecified) | 6.5 | / | -6.2 | -2.4 | / | /
c1ccc(C2CN3CCC2CC3)cc1 (stereo unspecified) | 0.6 | 41.2* | 2.0 | -14.3 | -13.2 | 5.4
COC(=O)C(O)(c1ccc(NC(=S)NC(=O)c2ccc(Cl)cc2Cl)c(C)c1)C(F)(F)F (stereo unspecified) | 11.5 | 16.2 | 4.5 | 13.5 | -0.6 | 10.7
CN1CCC(OC(=O)C2c3ccccc3Oc3ccccc32)CC1 | 0.9 | 98.8* | 22.6 | -17.8 | -21.3 | -6.9
Oc1ccccc1-[n+]1c(-c2ccccc2)cc(-c2ccccc2)c(O)c1-c1ccccc1 | -0.4 | 3.1 | 13.0 | -10.3 | -6.2 | -4.6
COc1cccc(C2CCN(C)C2)c1 (stereo unspecified) | 0.9 | -3.8 | 15.7 | -6.8 | -1.2 | 29.0*
CCOC(=O)C(O)(c1ccc(NC(=S)NC(=O)c2ccc(Cl)cc2Cl)cc1)C(F)(F)F (stereo unspecified) | 7.8 | 25.4 | 8.4 | 15.7 | -1.1 | 21.2*
O=C1NCN(c2ccccc2)C12CCN(C(CCc1ccccc1)c1nnnn1C1CCCC1)CC2 (stereo unspecified) | 0.9 | -18.7 | 9.9 | -14.8 | -0.2 | -1.2
Cc1ccc(OCC(=O)N2CCN(Cc3ccc4c(c3)OCO4)CC2)cc1 | 0.0 | -3.7 | -18.0 | 29.6* | 5.2 | -11.8
O=C(c1cc(F)ccc1F)C1CCCN(CCCc2ccccc2)C1 (stereo unspecified) | -0.2 | 35.6* | -1.6 | 3.7 | -25.8 | -9.0
OC(c1ccccc1)(c1ccccc1)C1CN2CCC1CC2 (stereo unspecified) | 1.0 | 98.1* | 4.6 | -14.2 | -28.1 | -11.0
CN(C)c1ccc(/C=C/c2cc[n+](C)c3ccccc23)cc1 | -0.1 | 29.8*! | 14.4 | -11.6 | 3.9 | -4.9
CCOC(=O)C(O)(c1ccc(NC(=O)Oc2ccccc2)cc1)C(F)(F)F (stereo unspecified) | 0.1 | 3.4 | -4.1 | 10.7 | 1.4 | -6.9
CCCCCCC(Cl)(Cn1ccnc1)c1ccccc1 (stereo unspecified) | 0.6 | 33.0* | 22.3 | -3.9 | -24.3 | -5.7
COc1ccc(SCC2CN(C)CCC2c2ccc(F)cc2)cc1 (stereo unspecified) | 3.1 | -9.1 | 20.8 | -9.3 | 7.5 | 4.1
SMILES | M1 ag parental | CHRM1 antagonist | CHO-K1 Ca PAM | CHO-K1 Ca antag | M1 PAM | CHRM1 agonist
CC[n+]1c(/C=C/C=C/c2ccc(N(C)C)cc2)sc2ccccc21 | 12.3 | 68.6* | -8.6 | 33.8* | -22.5 | 2.5
CCOC(=O)C(O)(c1ccc(NC(=S)NC(=O)c2ccc(Cl)cc2Cl)c(C)c1)C(F)(F)F (stereo unspecified) | 14.3 | 48.5* | -2.4 | 19.9 | -11.5 | 22.2*
OC(Cc1ccccc1)(c1ccccc1)C1CN2CCC1CC2 (stereo unspecified) | 0.6 | 98.2* | 11.6 | -1.2 | -23.3 | -5.2
OC(c1ccccc1)(c1ccc(Cl)cc1)C1CN2CCC1CC2 (stereo unspecified) | 12.2 | 99.7* | 15.9 | 4.5 | -24.0 | -4.5
N#CC(C#N)=NNc1ccc(-n2ccc(C(F)(F)F)n2)cc1 | 15.0 | 31.0 | -3.2 | 21.7 | -6.5 | 8.7
COC(=O)C1=C(c2ccc(F)cc2OCc2ccccc2)C[C@@H]2CC[C@H]1N2C(=O)NCc1cccc(C(F)(F)F)c1 | 0.8 | 0.6 | 18.1 | -15.5 | 2.8 | -2.4
COC(=O)C(O)(c1ccc(NC(=O)NC2CCCCC2)cc1)C(F)(F)F (stereo unspecified) | 1.1 | 2.6 | -2.3 | 9.0 | -2.6 | -7.4
CCOC(=O)c1cccc(C2=C(CNC(=O)c3ccc([N+](=O)[O-])cc3)[C@H]3CC[C@@H](C2)N3Cc2ccccc2)c1 | 0.5 | 5.5 | 5.0 | -9.5 | -9.0 | -10.3
O=C1NCN(c2ccccc2)C12CCN(C(c1cc3ccccc3o1)c1nnnn1C1CCCCC1)CC2 (stereo unspecified) | 0.5 | 1.5 | 13.6 | -9.6 | -5.5 | -0.5
COc1cccc(NP2(=O)OCC(C)([N+](=O)[O-])CO2)c1 (stereo unspecified) | 0.1 | -0.8 | -18.9 | 8.8 | 8.2 | 3.8
OCC[N+]12CCC(CC1)C(C(O)(c1ccccc1)c1ccccc1)C2 (stereo unspecified) | 0.8 | 30.2 | 0.6 | 1.1 | -17.3 | -8.9
CCOC(=O)C1CCCN(c2ccc([N+](=O)[O-])c3nonc23)C1 (stereo unspecified) | 156.6* | 70.1* | -24.9 | 51.5* | -27.4 | 297.9*
O=C(c1cc(F)ccc1F)C1CCCN(Cc2cccc(Cl)c2)C1 (stereo unspecified) | -0.4 | 20.2 | -13.2 | -8.1 | -7.5 | -5.1
C[C@H]1COc2cc(N3CCN(C)CC3)ccc2S(=O)(=O)N1 | 0.0 | / | 2.0 | 6.9 | / | /
S=C1CN=C(c2ccccc2)c2cc(Cl)ccc2N1 | -0.3 | -3.7 | 3.9 | -0.7 | 6.9 | 46.0*
CN(C)c1ccc(/C=C/C=C/c2sc3ccccc3[n+]2C)cc1 | 12.2 | 13.6 | 3.4 | 15.6 | 4.7 | -4.4
